The list is not random: actives were taken first. Their share in the collection is about 5.7%.
AHR act: activates the human aryl hydrocarbon receptor; P35869; AHR-responsive luciferase reporter cells, luminescence; activation, % at 5 µM; 320,000 tested, 2.5% active; in the data active means activation above about 47%;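 further: 0% = vehicle wells and 100% = reference agonist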
hgDAF-12 ag: activates the H. glycines DAF-12 receptor ligand-binding domain. HEK293 GAL4-hgDAF12 UAS-luciferase reporter, agonist luminescence; normalized to butyrate control. activation, % at 6.8 µM. 370,000 tested, 1.8% active. AID 687014;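 active means activation above a cutoff set at the mean of all screened compounds plus 3 SD, cut at about 10% in these data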;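 further: 0% = DMSO wells and 100% = sodium butyrate wells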
DAX1 inh-1: inhibitors of DAX1 repression of SF-1 activated StAR promoter. HEK293T StAR-luciferase reporter, SF-1/DAX-1 repression relief. inhibition, % at 6.8 µM. 370,000 tested, 1.1% active. AID 652010;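 active means inhibition above the mean over all tested compounds plus 3 SD, cut at about 3.6% in these data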;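 further: 0% = DAX-1 cells with DMSO and 100% = cells lacking DAX-1 with DMSO; higher inhibition means more luminescence from relief of DAX-1 repression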
ssDAF-12 act: S. stercoralis DAF-12 activation, primary screen; HEK293 ssDAF-12/GRIP1 lit1-tk-luc reporter, luminescence; % of 3 µM dafachronic acid response; activation, % at 6.8 µM; 370,000 tested, 1% active;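 active means activation above the mean over all tested compounds plus 3 SD, cut at about 0.9% in these data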;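 further: 0% = DMSO-only wells and 100% = 3 µM delta7-dafachronic acid wells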
DAX1 inh-2: inhibits human nuclear receptor DAX1; P51843; HEK293 Gal4-DAX1 luciferase reporter, luminescence; inhibition, % at 6.75 µM; 340,000 tested, 0.99% active; AID 504766;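 active means inhibition above the mean over all tested compounds plus 3 SD, cut at about 4.2% in these data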;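 further: 0% = DAX1-transfected cells with DMSO and 100% = empty-vector control cells with DMSO; inhibition shows as a rise in luminescence from relieved DAX1 repression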
Target sequence (P51843 207-470 limits assumed): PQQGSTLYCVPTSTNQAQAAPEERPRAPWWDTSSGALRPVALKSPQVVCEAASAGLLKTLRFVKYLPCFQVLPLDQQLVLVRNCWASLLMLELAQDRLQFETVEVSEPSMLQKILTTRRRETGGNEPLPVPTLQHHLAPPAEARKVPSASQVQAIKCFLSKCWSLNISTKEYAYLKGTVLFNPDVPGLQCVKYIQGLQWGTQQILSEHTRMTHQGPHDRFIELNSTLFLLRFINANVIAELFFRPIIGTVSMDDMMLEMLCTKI
hcDAF-12 act: H. contortus DAF-12 activation, primary screen. AID 652067. activation, % at 6.8 µM. 370,000 tested, 1.4% active. HEK293 hcDAF-12 lit1-tk-luc reporter, luminescence; 0% DMSO, 100% Δ7-dafachronic acid;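 active means activation above the mean of all tested compounds plus 3 SD, cut at about 5.5% in these data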;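 further: 100% = response to 3 µM Δ7-dafachronic acid high control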
* marks the source's active call; other numbers are inactive results; · = no result given.

SMILES	AHR act	hgDAF-12 ag	DAX1 inh-1	ssDAF-12 act	DAX1 inh-2	hcDAF-12 act
Cc1cc(=O)nc2c3ccccc3n(CC(=O)NCCCN3CCOCC3)n12	12	·	·	·	1	·
COc1ccc(N2CCN(C(=O)c3ccc4nc(N5CCCCC5)sc4c3)CC2)cc1	10	8	3	0	4	1
C(#CSCc1ccccc1)SCc1ccccc1	·	0	0	0	4.3*	1
CCNC(=S)N/N=C/c1cc(Br)cc(Br)c1OC	63*	0	-1	-1	0	-2
Cc1cc2nc(-c3ccc(F)cc3)c(Cc3cccc(Cl)c3)n2c(C)c1Br	·	1	1	1.5*	·	5.6*
CCn1c(CSc2nccn2C)nc2cc(C(=O)O)ccc21	2	·	·	·	0	·
O=C1NC(Cc2c[nH]c3ccccc23)C(=O)N1CCOc1ccccc1 (configuration not stated)	2	-4	-1	-1	-2	1
CCCN(CCC)CC(O)CN1C(=O)NC(C)(C)C1=O (configuration not stated)	3	5	0	-1	0	0
COc1ccc(CN2CCN(S(=O)(=O)c3ccccc3)CC2)c(OC)c1	52*	-2	0	-2	-3	-1
COc1ccc(N/N=C(\C#N)C(=N)N2CCCCC2)cc1	14	10	0	-1	6.4*	1
COc1ccccc1-c1ccc(SCC(=O)NCCc2ccccc2)nn1	58*	0	-3	-2	-1	-1
Cc1cc(C)c2c(-n3cccc3)c(NC(=O)OC(C)C)sc2n1	66*	-4	-1	-1	0	-2
O=C(/C=C/c1ccc2c(c1)OCO2)c1ccc[nH]1	16	11*	2	0	3	3
Cc1onc(-c2c(F)cccc2Cl)c1C(=O)Nc1cccc(S(=O)(=O)N2CCOCC2)c1	1	-3	-2	-1	0	0
COCCN(C(=O)Nc1ccc(OC)cc1)c1nc2ccccc2s1	8	0	0	-1	1	-2
CC(=O)Oc1oc(-c2ccccc2)nc1/C=N/c1ccccn1	3	6	2	-1	5.1*	2
O=C(CN1CCCC1)Nc1c2c(nc3ccccc13)N(Cc1ccccc1)CC2	71*	-2	0	-1	0	1
C=CCNC(=O)c1nc2ccccc2s1	15	4	0	0	1	3
COc1ccc2nc(-c3ccccc3)[nH]c(=O)c2c1	·	6	2	0	1	-1
O=C(CSc1ccccc1)NC1CCCCCCC1	2	4	2	-1	0	1
CN(C(=O)c1ccco1)c1nc(-c2ccc(F)cc2)cs1	-4	8	2	0	5.2*	4
O=C1CCCC2=C1[C@@]1(O[C@H]3C=CC=CN23)C(=O)N(c2ccccc2)c2ccccc21	·	-1	-1	-1	·	1
CN1CCCN(C(=O)CSc2ccccc2)CC1	-3	0	0	-1	0	-1
Cc1cc(NC(=O)c2sc(Nc3ccc(F)cc3)nc2N)no1	56*	4	1	-2	2	0
CCn1nnnc1SCC(=O)Nc1ccc2c(c1)OCO2	37	4	1	0	0	-1
SMILES	AHR act	hgDAF-12 ag	DAX1 inh-1	ssDAF-12 act	DAX1 inh-2	hcDAF-12 act
COC(=O)[C@]12C[C@H](CC(=O)NCC34CC5CC(CC(C5)C3)C4)C(=O)N(Cc3cccc4ccccc34)C1=C[C@H](C(C)C)O[C@@H]2C1CC1	·	-1	0	-1	·	1
O=C(NCc1ccc2c(c1)OCO2)c1cccc2c1C(=O)N(C1CCCCC1)C2	0	-1	-2	-1	1	0
CC(Sc1ccc(S(=O)(=O)N2CCN(C)CC2)cn1)C(=O)NC1(C#N)CCCCC1 (configuration not stated)	·	-1	-1	-1	0	-1
NS(=O)(=O)c1cnccc1NCCc1ccccc1	1	1	0	-2	·	-1
Cc1ccc2oc(=O)c3cnn(CC(=O)N4CCCCC4C)c3c2c1 (configuration not stated)	2	1	1	0	0	1
Cc1ccc(C(=O)Nc2nc(=O)n(C)s2)cc1	10	6	1	-1	5.6*	5
CC(C)=CCOc1c2ccoc2cc2oc(=O)ccc12	51*	1	1	-2	-2	-2
O=C(NNC(=O)C1CCCCC1)c1ccncc1	-1	0	0	-1	1	-2
CCc1cc(CNC(=O)CCc2nnc(CCCc3ccccc3)o2)on1	8	13*	1	-1	3	3
N/C(=N\OC(=O)c1ccc(F)cc1)c1ccc(Br)cc1	52*	6	-1	-1	-1	-1
CC(=O)c1oc2ccccc2c1NC(=O)CCCN1C(=O)c2ccccc2C1=O	5	6	4	0	0	5.8*
Fc1ccc2nc(Nc3nc4c(F)cccc4s3)sc2c1	62*	0	0	0	0	4
O=C(NNC(=O)c1ccncc1)NC1CCCCC1	-1	1	0	-2	4.8*	-1
FC(F)(F)C1=NNC(c2ccc3ccccc3c2)=NN1	·	12*	1	0	0	1
Cc1nc2ccc([N+](=O)[O-])cc2nc1C	-4	-2	1	-1	2	-1
Oc1ccc2ccccc2c1/C=N/Nc1ccccc1	54*	0	0	1	1	4
Cc1cc(OCC(=O)N(C)Cc2ccccc2)ccc1Br	·	5	-1	0	1	-1
Nc1nnnn1/N=C/c1ccccc1OCc1ccc(Cl)cc1Cl	73*	-1	0	-1	0	-2
c1ccc2c(c1)[nH]c1c(N3CCC4(CC3)OCCO4)ncnc12	66*	·	·	·	-3	·
COc1ccccc1C(=O)NCc1ccncc1	5	5	0	-1	1	0
COc1ccc2nc(C)cc(N/N=C/c3cccc(OC)c3O)c2c1	111*	-1	0	-1	0	-2
Cn1c(SCC(=O)Nc2ccc(F)cc2)nc2c([nH]c3ccccc32)c1=O	14	2	1	-1	0	1
CCOc1ccccc1NC(=O)Cn1nnc(C(=O)NCc2ccco2)c1N	64*	-4	1	-1	1	0
CC(=O)Nc1ccc(Cl)cc1C(=O)O	6	0	0	0.9*	1	0
